According to PubChem BioAssay (NCATS):
Records with an inconclusive call do not appear. Where a call stands in place of a potency, no number is given. The source made the active and inactive calls. The call rests on the fitted dose curve; in most records, active means well fitted curve in the direction sought with a large enough effect; inconclusive means small, poorly fitted or top-dose-only effect, or another doubt; inactive means no such curve, though single readings can be large; an effect the other way counts as inactive or inconclusive.

Assays:
[1] = qHTS assay for measurement of the activity of small molecule inhibitors on Zika virus induced Caspase-3 activity in human iPSC derived neural progenitor cells (hNPCs) (AID 1224857); further: nearly all actives have a fitted effect of over 65% in size
Method in brief: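 Values are percent inhibition of virus-induced caspase-3/7 signal, scaled between uninfected cells and ZIKV-infected cells. Infection used 2 FFU/cell for 6 h after 1 h compound exposure.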

[2] = qHTS assay for measurement of the activity of small molecule inhibitors on Zika virus induced Caspase-3 activity in human astrocytoma cells (AID 1224859)
Method in brief: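 Compound added 1 h pre-infection; ZIKV 2 FFU/cell on SNB-19 cells, 6 h, 37 C/5% CO2. Caspase-Glo 3/7 luminescence; values as % inhibition of ZIKV-induced caspase activity.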

[3] = P-glycoprotein substrates identified in KB-8-5-11 adenocarcinoma cell line, qHTS therapeutic library screen (AID 1346987); further: nearly all actives have a fitted effect of over 65% in size; further: potency means the concentration at half of the fitted maximal effect
Method in brief: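 Luminescence from CellTiter-Glo, read 5 min after addition, quantified survival of KB-8-5-11 (P-gp-overexpressing) cells exposed to compounds for 72 h. AC50 was derived from concentration-response curves.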

[4] = NS1 protein of Zika virus - qHTS assay to identify small molecule inhibitors in human HEK 293 cells (AID 1347053); further: nearly all actives have a fitted effect of over 55% in size
Method in brief: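 TR-FRET signal from two anti-ZIKV NS1 antibodies quantified NS1 in HEK 293 cells 24 h after MR766 infection at MOI = 0.5; compounds were added 1 h before virus. Uninfected cells and infected cells defined the NS1 normalization range.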

[5] = P-glycoprotein substrates identified in KB-3-1 adenocarcinoma cell line, qHTS therapeutic library screen (AID 1346986); settings: KB-3-1 parental cells viability, CellTiter-Glo, 72 h; at 44.5 µM (top of the series); further: nearly all actives have a fitted effect of over 60% in size
Method in brief: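 72 h cell-killing screen, 500 cells/well, CellTiter-Glo luminescence. Paired lines KB-3-1/KB-8-5-11; P-gp dependence checked by tariquidar co-treatment and HEK-293 MDR-19 versus empty-vector cells.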

Row | SMILES | outcome [1] | outcome [2] | Potency [3] | Potency [4] | outcome [5]
1 | CC1(C)OC[C@@H](COC(=O)CCc2ccc(OC[C@@H](O)CNCCNC(=O)N3CCOCC3)cc2)O1 | inactive | inactive | inactive | inactive | 
2 | Oc1c(I)cc(I)c2cccnc12 | inactive | inactive |  | inactive | 
3 | Cc1onc(-c2c(Cl)cccc2Cl)c1C(=O)N[C@@H]1C(=O)N2[C@@H]1SC(C)(C)[C@@H]2C(=O)O | inactive | inactive | inactive | inactive | 
4 | Nc1ccc(C(=O)Nc2ccccc2N)cc1 | inactive | inactive | 16.4 µM (active) |  | 
5 | COC(=O)C1=C(C)NC(C)=C(C(=O)O[C@@H]2CCCN(Cc3ccccc3)C2)[C@@H]1c1cccc([N+](=O)[O-])c1 | inactive | inactive | 20.6 µM (active) | inactive | 
6 | Cc1cc2c(cc1CC(=O)c1sccc1S(=O)(=O)Nc1onc(C)c1Cl)OCO2 | inactive | inactive | inactive | inactive | 
7 | CN(C)/N=N/c1nc[nH]c1C(N)=O | inactive | inactive |  | inactive | 
8 | COCc1c(C(C)C)nc(C(C)C)c(/C=C/[C@@H](O)C[C@@H](O)CC(=O)O)c1-c1ccc(F)cc1 | inactive | inactive | 0.731 µM (active) | inactive | 
9 | Cc1ccccc1C(=O)Nc1ccc(C(=O)N2CCCC(N(C)C)c3ccccc32)cc1 (stereo unspecified) | inactive | inactive | 5.8 µM (active) |  | 
10 | CC(C)(C(=O)c1cccnc1)c1cccnc1 | inactive | inactive | inactive | inactive | 
11 | CCCCS(=O)(=O)N[C@@H](Cc1ccc(OCCCCC2CCNCC2)cc1)C(=O)O | inactive | inactive | inactive |  | inactive
12 | C[C@]12CCC(=O)C=C1CC[C@H]1[C@@H]3CC[C@](O)(C(=O)CO)[C@@]3(C)C[C@H](O)[C@@]12F | inactive | inactive | inactive |  | 
13 | Cc1nc2n(c(=O)c1CCN1CCC(c3noc4cc(F)ccc34)CC1)CCC[C@H]2O | inactive | inactive | inactive | inactive | 
14 | CN(C)C(=S)SC(=S)N(C)C | inactive | inactive | inactive |  | 
15 | CC(C)n1nc(-c2cc3cc(O)ccc3[nH]2)c2c(N)ncnc21 | inactive | inactive | 0.366 µM (active) |  | 
16 | NC[C@H]1O[C@H](O[C@H]2[C@H](O)[C@@H](O[C@H]3O[C@H](CO)[C@@H](O)[C@H](N)[C@H]3O)[C@H](N)C[C@@H]2N)[C@H](N)[C@@H](O)[C@@H]1O | inactive | inactive | inactive | inactive | 
17 | CN(C)CCCOc1nn(Cc2ccccc2)c2ccccc12 | inactive | inactive | inactive | inactive | 
